AC50 and outcome data for 3 compounds are collected here from PubChem BioAssay AID2284326 (EPA ToxCast).

Inconclusive results are not listed. Calls of active or inactive are those of the source. How the source made its calls: active means hit-call score of the fitted dose curve at least 0.9, where 1 is the maximum; inconclusive means response in the unintended direction; inactive means score below 0.9.

The test system of this assay is TPO (gene 7173). The assay is described as follows: CCTE_GLTED_hTPO: CCTE's human Thyroperoxidase (hTPO) Inhibition Assay, Great Lakes Toxicology and Ecology Division (GLTED) Lab. On the procedure: CCTE_GLTED_hTPO is a cell-free, single-readout assay designed to test the inhibitory activity of chemicals toward human thyroperoxidase (TPO) protein. Uninhibited enzyme converts Amplex UltraRed to a fluorescent product. Measurements were taken 0.5 hour after chemical dosing in a 96-well plate. CCTE_GLTED_hTPO is the assay component measured from the CCTE_GLTED_hTPO assay. It is designed to make measurements of enzyme activity, a form of enzyme reporter, as detected with […] by Fluorescence technology.Data from the assay component CCTE_GLTED_hTPO was analyzed at the assay endpoint CCTE_GLTED_hTPO in the positive analysis fitting direction relative to DMSO as the negative control and baseline of activity. Using a type of enzyme reporter (the Amplex UltraRed assay), loss-of-signal activity can be used to understand decreased peroxidase activity in the presence of excess […]. To generalize the intended target to other relatable targets, this assay endpoint is annotated to the 'oxidoreductase' intended target family, where the subfamily is 'peroxidase'.
[…]
Take `O=C(O)C(F)(OC(F)(F)C(F)(F)C(F)(F)F)C(F)(F)F` (stereo not drawn): the AC50 was 40.2 µM (active). On to `O=S(=O)(O)C(F)(F)C(F)(F)C(F)(F)C(F)(F)C(F)(F)C(F)(F)C(F)(F)C(F)(F)F`, for which the AC50 was 285 µM (active). `O=C(O)C(F)(F)C(F)(F)C(F)(F)C(F)(F)C(F)(F)C(F)(F)C(F)(F)C(F)(F)F`: the compound was classed as inactive.

For orientation: AC50 means the concentration giving half of the maximal activity seen.
